According to PubChem BioAssay AID743025 (Vanderbilt Specialized Chemistry Center, 2013):
The source made the active and inactive calls.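 The calls were made as follows: active = IC50 below 10 µM at human M5 in a calcium flux test, acting as a negative modulator; inactive = the rest.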

target: Muscarinic acetylcholine receptor M5 (Homo sapiens) (UniProt P08912); assay: M5 muscarinic receptor negative allosteric modulators, cell-based, single concentration, human M5 (AID 743025); details: CHO-K1 hM5, ACh EC80 calcium flux, Fluo-4; at 10 µM; active compounds read low
Sequence (P08912 whole entry, looked up): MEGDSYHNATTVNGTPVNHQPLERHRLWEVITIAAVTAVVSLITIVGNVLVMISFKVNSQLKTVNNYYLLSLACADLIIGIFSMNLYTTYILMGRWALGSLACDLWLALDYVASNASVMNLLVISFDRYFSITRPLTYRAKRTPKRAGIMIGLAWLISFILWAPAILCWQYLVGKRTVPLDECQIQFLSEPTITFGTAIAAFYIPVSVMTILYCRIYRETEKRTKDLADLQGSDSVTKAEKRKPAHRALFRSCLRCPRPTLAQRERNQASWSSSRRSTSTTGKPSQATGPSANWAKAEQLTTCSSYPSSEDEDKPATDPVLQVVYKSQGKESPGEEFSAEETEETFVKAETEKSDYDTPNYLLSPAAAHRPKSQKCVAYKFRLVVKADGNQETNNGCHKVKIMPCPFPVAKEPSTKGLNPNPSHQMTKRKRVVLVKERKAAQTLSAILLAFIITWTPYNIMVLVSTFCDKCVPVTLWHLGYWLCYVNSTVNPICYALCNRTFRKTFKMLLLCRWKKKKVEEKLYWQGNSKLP

Activity remaining, inactive:
O=C1c2ccccc2C2(c3ccccc3)NCCN12 (configuration not stated) 89.3%, O=C1c2ccccc2C2(c3ccccc3)N1CCN2C(=S)Nc1cccc(Cl)c1 (configuration not stated) 93%, CC(C)(C)C(=O)N1CCN2C(=O)c3ccccc3C21c1ccccc1 (configuration not stated) 83.6%, O=C(c1ccc(F)c(F)c1)N1CCc2ccccc2C1c1ccc(Cl)cc1 (configuration not stated) 67.4%, O=C(Nc1ccc(Cl)cc1)N1CCN2C(=O)c3ccccc3C12c1ccccc1 (configuration not stated) 78.2%, CN(C(=O)c1ccccc1)C(c1ccccc1)c1ccccc1 84.3%, O=C(c1ccccc1)N1CCN(C(=O)c2ccccc2)C1c1ccccc1 85.3%, O=C(c1ccncc1)N1CCN2C(=O)c3ccccc3C12c1ccc(Cl)cc1 (configuration not stated) 72.4%, O=C1CCC2(c3ccccc3)Nc3ccccc3N12 (configuration not stated) 81.8%, O=C(c1ccc(C(=O)C(F)(F)F)cc1)N1CCN2C(=O)c3ccccc3C12c1ccccc1 (configuration not stated) 90%, O=C(Nc1ccc(F)cc1)N1CCN2C(=O)c3ccccc3C12c1ccccc1 (configuration not stated) 84.3%, O=C(c1ccccc1)N1CCN2C(=O)c3ccccc3C12c1ccccc1 (configuration not stated) 74.8%, O=C(c1cc(F)ccc1F)N1CCN2C(=O)c3ccccc3C12c1ccccc1 (configuration not stated) 76%, O=C(c1ccccc1C(F)(F)F)N1CCN2C(=O)c3ccccc3C12c1ccccc1 (configuration not stated) 82.4%, O=C(NCCNC(=O)c1ccccc1C(=O)c1ccc(F)cc1)c1ccccc1 86.1%, O=C(c1ccccc1F)N1CCN2C(=O)c3ccccc3C12c1ccccc1 (configuration not stated) 85.8%, CN(C)c1ccc(C(=O)N2CCN3C(=O)c4ccccc4C23c2ccccc2)cc1 (configuration not stated) 88%, O=C(c1ccc(F)c(F)c1)N1CCN2C(=O)c3ccccc3C12c1ccc(F)cc1 (configuration not stated) 64.5%, O=C(Nc1cccc(Cl)c1)N1CCN2C(=O)c3ccccc3C12c1ccccc1 (configuration not stated) 83%, CSc1ccc(C(=O)N2CCN3C(=O)c4ccccc4C23c2ccccc2)cc1 (configuration not stated) 58%, O=C(c1ccc(C(F)(F)F)cc1)N1CCN2C(=O)c3ccccc3C12c1ccc(F)cc1 (configuration not stated) 70.2%, O=C(c1ccc(C(F)(F)F)cc1)N1CCCN2C(=O)c3ccccc3C12c1ccc(Cl)cc1 (configuration not stated) 75.7%, Cc1cccc(C(=O)N2CCCN3C(=O)c4ccccc4C23c2ccc(Cl)cc2)c1 (configuration not stated) 72.9%, Cc1ccc(C(=O)N2CCN3C(=O)c4ccccc4C23c2ccc(F)cc2)cc1 (configuration not stated) 67.9%, O=C(c1cccs1)N1CCN2C(=O)c3ccccc3C12c1ccccc1 (configuration not stated) 79.5%

Activity remaining, active:
Cc1ccc(C23c4ccccc4C(=O)N2CCN3C(=O)c2ccc(F)c(F)c2)cc1 (configuration not stated) 0.51%, COc1ccc(C23c4ccccc4C(=O)N2CCN3C(=O)c2cccc(C(F)(F)F)c2)cc1 (configuration not stated) 47.9%, O=C(c1ccccc1)N1CCN2C(=O)c3ccccc3C12c1ccc(F)cc1 (configuration not stated) 67.6%, O=C(c1cccc(C(F)(F)F)c1)N1CCN2C(=O)c3ccccc3C12c1ccc(F)cc1 (configuration not stated) 0.24%, COc1ccc(C23c4ccccc4C(=O)N2CCN3C(=O)c2ccc(C(F)(F)F)cc2)cc1 (configuration not stated) 48%, O=C(c1cc(Cl)cc(Cl)c1)N1CCN2C(=O)c3ccccc3C12c1ccccc1 (configuration not stated) 5.4%, CC(C)Oc1ccc(C(=O)N2CCN3C(=O)c4ccccc4C23c2ccc(Cl)cc2)cc1 (configuration not stated) -1.43%, O=C(c1cc(Cl)cc(Cl)c1)N1CCCN2C(=O)c3ccccc3C12c1ccccc1 (configuration not stated) 51.9%, O=C(c1ccc(SC(F)(F)F)cc1)N1CCN2C(=O)c3ccccc3C12c1ccccc1 (configuration not stated) 1.05%, O=C(c1cccc(C(F)(F)F)c1)N1CCN2C(=O)c3ccccc3C12c1ccccc1 (configuration not stated) 6.77%, CSc1ccc(C23c4ccccc4C(=O)N2CCN3C(=O)c2ccc(F)c(F)c2)cc1 (configuration not stated) 14.6%, Cc1ccc(C23c4ccccc4C(=O)N2CCN3C(=O)c2cc(F)cc(F)c2)cc1 (configuration not stated) 2.43%
